Screening data deposited in PubChem BioAssay by ICCB-Longwood Screening Facility, Harvard Medical School.
Vaccinia pol inh = vaccinia E9 polymerase processive synthesis inhibitors, primary screen, biochemical, absorbance. Vaccinia virus DNA polymerase (E9) processive complex. in vitro processive DNA synthesis, absorbance read-out; hits give low values. normalized absorbance, % (no concentration beside the values). hit rate 0.94% among 46,000; in the data active = normalized absorbance mostly below about 85%, no sharp cut-off; inactive = mostly above about 86%
Numbers stand for hits; - = inactive; ! = not confirmed by another sample. The full list was thinned out, with hits kept by preference.

SMILES | Vaccinia pol inh
CC(=O)Nc1ccc(NC(=O)CCC(=O)c2ccccc2)cc1 | -
CC(=O)OC1CC(C)(C)N(O)C(C)(C)C1 | -
CCN(CC)S(=O)(=O)c1cc(C(=O)NC(C)(C)C)ccc1Cl | -
CCc1ccc(-c2cn3ccsc3n2)cc1 | -
Cc1ccc(C2C(Cc3ccccc3)N3C=Cc4ccccc4C3C2(C#N)C(N)=O)c(C)c1 (centres undefined) | -
COc1ccc2nc(N(CCN(C)C)C(=O)c3cccs3)sc2c1 | -
COc1cc2c(cc1OC)[C@@H](Cc1ccc(O)cc1)N(C)CC2 | -
Cc1ccnc(S(=O)(=O)Cc2ccc(Cl)cc2)n1 | -
O=C(CC(SCc1ccc(Cl)cc1)C(=O)O)c1ccc(Cl)cc1 (centres undefined) | -
CSc1nc(SCC(=O)c2ccc3c(c2)OCO3)nc(N)c1C#N | -
CCSc1nnc(NC(=O)C(CC)Sc2ccc(Cl)cc2)s1 (centres undefined) | -
COc1ccc(OC)c(C(c2c(O)[nH]c(=S)[nH]c2=O)N2CCN(c3ccccc3)CC2)c1 (centres undefined) | -
O=C(Oc1ccc(Cl)c2cccnc12)c1ccco1 | -
Cc1ccc(S(=O)(=O)N2CCN(Cc3cc(-c4ccccc4)ccc3O)CC2)cc1 | -
CCC(=O)Nc1nc2c(C)c(C)ccc2s1 | -
COC(=O)c1ccc(CSc2nnc3n(N)cnn23)cc1 | -
COc1ccc(N=Cc2cn(-c3ccc(OC)cc3)cc2C=Nc2ccc(OC)cc2)cc1 | -
O=C(COC(=O)CSc1cc(Cl)ccc1Cl)Nc1ccc(F)c(F)c1F | -
O=S(=O)(c1ccc(F)cc1)N1CCCc2cccc(O)c21 | -
O=C1NC(=O)C(=Cc2cccc3ccccc23)C(=O)N1 | -
CCOc1ccc(NC(=O)c2sc(C)c(CC(=O)Nc3ccc(Cl)cc3)c2O)cc1 | 80
Brc1ccc2noc(-c3ccccc3)c2c1 | -
Cc1[nH]n(-c2ccccc2)c(=O)c1C=Nc1cccc(N)c1 | -
CC1(C)CC(=O)C2=C(C1)N(c1ccccc1)C(=O)CC2c1cccnc1 (centres undefined) | -
O=C1NC(=O)C(Cc2ccc(C(=O)O)cc2)S1 (centres undefined) | -
SMILES | Vaccinia pol inh
NC(=O)C1CC(=O)N(Cc2ccccc2)C1 (centres undefined) | -
CC1CCN(CCCNC(=O)c2cc3c(=O)n(C)c4ccccc4c3s2)CC1 | 58.7
CCCc1ccc(S(=O)(=O)N2CCC(c3ccc(=O)n(-c4ccccc4)n3)CC2)cc1 | -
CC(=O)/C(C#N)=C(\N=C\N(C)C)SCc1c(Cl)cccc1Cl | -
Cc1cc(NCCNc2ccccc2)c2ccc3ccccc3c2n1 | 72
CCN1/C(=c2/sc3nc4ccccc4n3c2=O)Sc2ccc(OC)cc21 | -
Cn1c(/C=C/C(=O)O)nc2ccccc21 | -
Cc1ccc(-c2onc3ccc(Cl)cc23)cc1 | -
CO/C1=C\C(C)=C\[C@@H](C)[C@@H](O)[C@H](C)C/C(C)=C/C=C/[C@H](OC)[C@@H]([C@@H](C)[C@@H](O)[C@H](C)[C@H]2C[C@@H](O)[C@H](C)[C@@H](C(C)C)O2)OC1=O | -
Cc1[nH]n(-c2cccc(Cl)c2)c(=O)c1N=O | 67.3
Cc1cc(OC(=O)c2ccco2)nc(SCc2c(Cl)cccc2Cl)n1 | 49.9
CCCCC(=O)/C=C/C=C\CCCCCCCC(=O)O | -
C=C1c2c(Cl)ccc(O)c2C(O)=C2C(=O)[C@]3(O)C(O)=C(C(N)=O)C(=O)[C@@H](N(C)C)[C@@H]3[C@@H](O)[C@H]12 | -
Cc1cc2nc(-c3ccc(Cl)nc3)[nH]c2cc1C | -
N=C(N)SCc1ccccc1 | -
O=C(N/C(=C/c1ccccc1)S(=O)(=O)c1ccc(Cl)cc1)c1ccccc1 | -
CCCNC(=O)c1cc(C)c2c(C)nn(-c3ccccc3)c2n1 | -
Cc1cc(=O)n2[nH]c(S(C)(=O)=O)nc2n1 | -
CC1=NN(c2ccc(C)c(C)c2)C(=O)/C1=C\c1ccc(-c2ccc(S(N)(=O)=O)cc2)o1 | -
CCC(CC)C(=O)Nc1nnc(SCC(=O)Nc2ccc(F)cc2)s1 | -
COC(=O)c1ccc(CSC(=N)N)cc1 | 80.9
COc1cc2cc(=O)[nH]c(C)c2cc1OC | -
Cc1cc(Nc2ccccc2)n(-c2ccccc2C(=O)O)n1 | 86
O=C1NC(c2ccccc2)=NC1=C(Cl)Cl | -
Clc1ccc(C2CC(C3CC3)=NN2c2ccccc2)cc1 (centres undefined) | -
SMILES | Vaccinia pol inh
COc1ccc2c(c1)c1ccccc1n2C | 67.3
O=C1CC(Sc2ccc3ccccc3c2)C2COC1O2 (centres undefined) | 36.1
CC(C)c1ccc(/C=C2\C(=O)Nc3ccccc32)cc1 | -
COc1ccc(CCNC(=O)c2nc(S(C)(=O)=O)ncc2Cl)cc1OC | -
CCn1c(=O)c2cc(C(=O)NCC3CCCO3)sc2c2ccccc21 (centres undefined) | -
Cc1ccccc1CNCCc1c[nH]c2ccccc12 | -
Cc1ccc(NC(=O)c2ccccc2-n2cccc2)cc1 | -
CCOC(=O)c1cnn(-c2ccccn2)c1N | -
CSc1ccc(/C=C2/SC(=O)N(CNc3ccccc3)C2=O)cc1 | -
CNC(=O)c1cc2sc(Cl)cc2n1C | -
O=C(Nc1ccncc1NC(=O)c1ccccc1)c1ccccc1 | -
O=C(CNC(=O)c1ccc(Cl)cc1)c1ccc(Cl)cc1 | -
CCOC(=O)c1oc2ccccc2c1CO | 77.0
Cc1nn(-c2ccccc2)c(C)c1Sc1ccccc1 | -
CCOc1ccc(-c2csc(NC(=O)Cc3ccccc3)n2)cc1 | -
Cc1cc(Cl)nc(NN)c1C#N | -
CCNc1nc(C(F)(F)F)cc(=O)[nH]1 | -
O=C(NCC1CCCO1)c1cc2c(s1)CCC2 (centres undefined) | -
N#Cc1ncc(C(F)(F)F)cc1Oc1ccc(O)cc1 | -
OCCN(CCO)CC(O)Cn1c2ccccc2c2ccccc21 (centres undefined) | 76.6
COc1ccc(Nc2nc(N3CCN(CCO)CC3)nc3c2cnn3C)cc1Cl | 38
Cc1ccc(CC2SC(=O)NC2=O)cc1Cl (centres undefined) | -
c1ccc2nc3c(nc2c1)c1ccccc1n3CCN1CCOCC1 | 65.3
O=C(CCC(=O)c1ccccc1)NCc1ccccc1 | 66.7
Cc1ccc(NC(=O)Cc2c[nH]c3ccccc23)cc1 | -
O=C(NCC1CCCO1)c1cc2sc3ccccc3c2s1 (centres undefined) | 66
O=c1c(O)cc2c(O)oc3c(=O)c(O)cc4c3c2c1CC=4O | -
O=C1CCC(=O)N1Nc1nc2ccccc2c2nc(-c3ccccc3)nn12 | -
c1ccc(-c2cc(-c3ccco3)no2)cc1 | -
